# According to ChEMBL document CHEMBL3988442, “University of Dundee, Small-Polar-MMV Screening Library” (2021):
# In all, about 48,000 compounds went through this assay and about 13,000 (27%) showed an effect of 50% or more. The list shows a part of the results.
# Tested on: Wolbachia pipientis
# Assay: Anti-Wolbachia Cell-Based Screen
# Assay type: functional
# Design: scale not given: in the data most compounds retested in dose-response had high values
# Conditions: 5 µM
row,SMILES,Percent Effect [%]
1,CC[C@H]1CN2CC[C@H]1C[C@@H]2CNCc1ccc(N(C)C)cc1,11.9
2,O=C(O)C(F)(F)F.O=C(O)C(F)(F)F.O=C(O)C(F)(F)F.c1ccc(CN2CC[C@@H]3[C@@H](CO[C@@H]3CNc3ncccn3)C2)nc1,94.77
3,O=C1[C@@H]2CCN(Cc3ccoc3)C[C@@H]2OCCN1c1cccnc1,8.449
4,COc1cc(CNC(C)Cn2cccn2)cc(OC)c1OC.Cl (stereo unspecified),-0.312
5,Cc1c(CN2CCCC(C(=O)c3ccc(C(C)(C)C)cc3)C2)cnn1C (stereo unspecified),35.11
6,O=C(O)C(F)(F)F.O=C([C@@H]1C[C@@H]2CCN(Cc3ccccn3)C[C@H]2O1)N1CCCO1,-15.19
7,O=C(O)C(F)(F)F.O=C(O)C(F)(F)F.c1ccc(COC[C@H]2CC[C@H]3[C@H](CCN3Cc3cccs3)O2)nc1,0.5679
8,CC(C)C(=O)N1C[C@H]2CCCN[C@H]2C1.Cl,-7.068
9,O=C(C[C@@H]1COC[C@H]2CN(C3CCC3)C[C@@H]12)NCc1cccnc1.O=C(O)C(F)(F)F.O=C(O)C(F)(F)F,108.6
10,CN1CCC2(COCc3cnc(-c4ccccc4)nc32)C1.O=C(O)C(F)(F)F (stereo unspecified),9.461
11,O=C(O)C(F)(F)F.c1coc(CNc2ncc3c(n2)C2(CCNC2)COC3)c1 (stereo unspecified),-4.361
12,CC(C)NC(=O)[C@H]1C[C@@H]2[C@@H](C1)OCCN2Cc1ccncc1,-4.174
13,C[C@@H]1CN(Cc2ccco2)CCN1C(=O)Cc1ccccc1F,87.95
14,CN1CCN(S(=O)(=O)C2CC2)Cc2cccnc21,113.9
15,Cc1cccc(CN2CCN(C(=O)N(C)C)[C@@H]3CS(=O)(=O)C[C@@H]32)n1,-5.175
16,CN1CCCC(c2ccc(N3CCOCC3)cn2)C1.Cl (stereo unspecified),96.78
17,O=C(Cc1cccnc1)N1C[C@H]2CC[C@@H]1CN(Cc1ccc(F)cc1)C2,4.977
18,Cc1nc(CN2CCOC3(CCCC3)C2)oc1C,98.63
19,CO[C@H]1CCN(Cc2ccccn2)[C@@H]2CN(Cc3ccco3)C[C@H]12.O=C(O)C(F)(F)F.O=C(O)C(F)(F)F.O=C(O)C(F)(F)F,-3.065
20,CCO[C@@H]1CC[C@H]2[C@H]1OCCN2Cc1ccoc1.O=C(O)C(F)(F)F,96.95
21,CC(C)n1[nH]c(=O)c2c1NC(=O)CSC2c1cccc(OCC(N)=O)c1 (stereo unspecified),107.3
22,Cc1cc(C)c(CNCC(O)c2ccc(F)c(F)c2)c(C)c1.Cl (stereo unspecified),6.678

row,SMILES,Percent Effect [%]
1,CC(C)NC(=O)[C@H]1C[C@@H]2[C@@H](C1)OCCN2Cc1ccccn1.O=C(O)C(F)(F)F.O=C(O)C(F)(F)F,2.364
2,Cc1cnc(N2CCCC3(CCCN(C)C3)C2)nc1 (stereo unspecified),-6.547
3,O=C(c1cccnc1-n1cncn1)N1CCC(Nc2ccccc2)CC1,0.1986
4,CCc1ccccc1OCCNCCc1c[nH]cn1,-3.829
5,Cc1ncsc1CN1CCO[C@H]2[C@H](Oc3ccccn3)CC[C@@H]21.O=C(O)C(F)(F)F.O=C(O)C(F)(F)F,-5.284
6,CN(C)CCN(C)C(=O)Cc1ccc2c(c1)OCCO2.O=C(O)CC(O)(CC(=O)O)C(=O)O,107.5
7,c1cncc(C(Cn2cnnc2)N2CCOCC2)c1 (stereo unspecified),3.663
8,COC(=O)NCCC(=O)NC(C)Cc1ccccc1Br (stereo unspecified),-17.72
9,CC(C)(C)c1cn(C[C@H]2CC3CCN2C[C@@H]3C(=O)NC2CC2)nn1 (stereo partly specified),12.02
10,COCCN1CCC2(C1)CN(c1ncc(F)cn1)C2.O=C(O)C(F)(F)F,4.032
11,Cc1noc(C)c1C(=O)N1CCC2(CC1)c1nc[nH]c1CCN2C,14.77
12,COCC1CC2(CCNCC2)CN1c1ncccn1 (stereo unspecified),-4.112
13,COc1ncccc1CN1CC[C@H]2O[C@@H](c3nnc(C)o3)CC[C@H]21,-10.73
14,Cc1nc(CN2C[C@@H]3CN(C(=O)c4ccncc4)C[C@@H]3C2)cs1,103.2
15,COc1ccc(C(=O)N2CCOC3(CNCCOC3)C2)c(OC)n1 (stereo unspecified),-6.762
16,O=C(C1CCCC1)N1CCC2(CC1)OCCO2,-31.13
17,COCCN1CCN(Cc2ccncc2)[C@H]2CS(=O)(=O)C[C@H]21,0.5994
18,c1cnc(NC[C@H]2OC[C@@H]3CCN(Cc4ccncc4)C[C@@H]32)nc1,115
19,O=C1NC[C@H]2CN(Cc3nccs3)CCN12,4.843
20,Fc1cccc(O[C@@H]2C[C@H]3CN(Cc4ccccn4)CCN3C2)c1.O=C(O)C(F)(F)F.O=C(O)C(F)(F)F,-1.961
21,CC(C)N(C)C(=O)C1CCC2(CCNCC2)O1.Cl (stereo unspecified),-5.93
22,COc1cc(CNC(C)Cn2cccn2)cc(Cl)c1OC.Cl (stereo unspecified),86.44

row,SMILES,Percent Effect [%]
1,COCCO[C@@H]1C[C@H]2CN(C(=O)c3cccnc3)CCN2C1,-1.303
2,COCC(=O)NC(C)Cc1cccc(OC)c1 (stereo unspecified),-11.91
3,CCN1CCN(Cc2nc(C)no2)CC1,8.697
4,Cc1cccc(CN2C[C@@H]3OCCN(c4cnccn4)[C@@H]3C2)n1.O=C(O)C(F)(F)F,-8.161
5,O=S(=O)(c1ccc(Cl)cc1)N1C[C@@H]2CCN[C@@H]2C1,-24.32
6,Cc1ccc(S(=O)(=O)N2C[C@@H]3CCN[C@@H]3C2)cc1,-12.06
7,Cc1cccc(CN2CC3C[C@]3(NC(=O)c3ccco3)C2)n1 (stereo partly specified),-15.21
8,COCCn1cc(C(=O)Nc2nc3c(s2)CCC3)c2ccccc21,108.8
9,Cc1noc([C@@H]2C[C@H]3OCC[C@H]3N(C(C)C)C2)n1.O=C(O)C(F)(F)F,82.77
10,COc1cc(CNCC(O)c2ccc(F)c(F)c2)cc2c1OCO2 (stereo unspecified),-3.918
11,Cc1noc(C)c1CN1CC[C@@H]2O[C@H](COCC(C)C)CC[C@@H]21.O=C(O)C(F)(F)F,9.009
12,O=C(O)C(F)(F)F.c1cnc(N2CCOC3(COCCN(Cc4cc[nH]n4)C3)C2)nc1 (stereo unspecified),-4.382
13,CS(=O)(=O)N1CCC2(CCCN(Cc3ccccn3)C2)CC1.O=C(O)C(F)(F)F,4.513
14,Cc1c(CN2CCCC(C(=O)c3ccccc3)C2)cc(C#N)n1C (stereo unspecified),-33.94
15,Cc1cc(C(=O)NCC(=O)N2CCOCC2)nn1C(C)(C)C,90.04
16,CNCCc1nc2cc(Cl)ccc2[nH]1.Cl.Cl,8.686
17,CN1C[C@H](NC(=O)c2cscn2)[C@@H]2OCCC[C@@H]21.O=C(O)C(F)(F)F,111.9
18,CCCS(=O)(=O)N1CCc2c(COCC)cncc2C1.O=C(O)C(F)(F)F,0.2019
19,Cc1ccc(Cl)cc1-n1nnnc1C1(N2CCCC2)CCCCC1,-13.17
20,N#CC1(c2ccccc2)CCN(C(=O)C2CCCN(CC(N)=O)C2)CC1 (stereo unspecified),-8.527
21,CCc1ccc(CN2C[C@H](OC)[C@H]3COC[C@H]32)o1.O=C(O)C(F)(F)F,106.4
22,CCN(C)c1nccc(N2CCN[C@H]3CS(=O)(=O)C[C@H]32)n1,-8.792

row,SMILES,Percent Effect [%]
1,Cc1cc(CN2C[C@@H]3COC[C@]3(COCc3csc(C)n3)C2)no1.O=C(O)C(F)(F)F,-7.222
2,O=C(O)C(F)(F)F.O=C(O)C(F)(F)F.O=C([C@H]1CN(Cc2ccncc2)C[C@H]2OCC[C@@H]12)N1CCCCO1,11.08
3,CN1CCc2c(CNC(=O)c3nccn3C)cncc2C1.Cl.Cl.Cl,16.49
4,Cc1c(C2N3C[C@]4(C)CN2C[C@](C)(C3)C4=O)[nH]c(=O)[nH]c1=O (stereo partly specified),140.1
5,COCCN1C[C@@H]2[C@@H](OC)CCN(Cc3cccc(C)n3)[C@@H]2C1.O=C(O)C(F)(F)F.O=C(O)C(F)(F)F.O=C(O)C(F)(F)F,0.3153
6,CCN1CCNC(=O)C12CCN(C(=O)c1ccccn1)CC2,120
7,COCCCNC(=O)c1cn(C(C)(C)C)c2ncccc12,120.5
8,CN(C)c1nccc(N2CCO[C@H]3CN(Cc4ccsc4)C[C@H]32)n1.O=C(O)C(F)(F)F,12.89
9,Cc1noc(C)c1CN1CC[C@@H]2O[C@H](COCC3CC3)CC[C@@H]21.O=C(O)C(F)(F)F,3.642
10,Cc1cccc(CN2CCN3C[C@H](Oc4cccnc4)C[C@H]3C2)n1.O=C(O)C(F)(F)F.O=C(O)C(F)(F)F.O=C(O)C(F)(F)F,-1.606
11,c1cc(CN2CCOCC3(CCNCC3)C2)ccn1,-46.48
12,CN(C)Cc1cncc2c1CCN(Cc1ccoc1)C2.Cl.Cl.Cl,105
13,O=C(O)C(F)(F)F.O=C(O)C(F)(F)F.c1ccc(N2CCC3(COCCN(Cc4cccs4)C3)C2)nc1 (stereo unspecified),103.3
14,CCn1ccnc1CN1CCNCC1C.Cl.Cl (stereo unspecified),0.9214
15,COc1ccc(CNC(C)Cn2cccn2)c(OC)c1OC.Cl (stereo unspecified),98.57
16,CCNC(=O)[C@H]1CN(Cc2ccccc2)C[C@@H]1C(=O)c1ccccc1,155
17,Cl.Cl.O=C1NC2(CCNCC2)CC1c1ccncc1 (stereo unspecified),-8.002
18,COCC1CC2(CCN(c3cc(OC)ncn3)CC2)CN1C(C)C.O=C(O)C(F)(F)F (stereo unspecified),103.7
19,CNC(=O)c1ccc2c(c1)C1(CCN(CCOC)CC1)C(=O)N2.O=C(O)C(F)(F)F,94.3
20,O=C(N1CCCO1)[C@@]12CCO[C@@H]1CCN(Cc1cccnc1)C2.O=C(O)C(F)(F)F.O=C(O)C(F)(F)F,92.31
